In PubChem BioAssay:
Records with an inconclusive call do not appear. Activity calls are given as the source filed them.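 How the source made its calls, unless noted: active means Her2 level under about 52% in both replicate screens, with viability over 70% of control (limit read from the data); inconclusive means Her2 under the limit in one screen only, or viability under 70%; inactive means Her2 level above the set limit.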

Experiments:
[1] = Her2 expression decrease, cell viability multiplex – SKBR3 breast tumor cells, AlphaScreen, ATP viability, primary screen (AID 461); settings: SKBR3 Her2 protein level, 18-24 h, measured here: SKBR3 viability, ATP luminescence, at 10 µM;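 on Her2 level: lower value means less Her2 protein in the cells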;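 on viability: percent of carrier control wells set as 100% viability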
[2] = target: Receptor tyrosine-protein kinase erbB-2 (Homo sapiens) (UniProt P04626); assay: as above; settings: 18-24 h, at 10 µM, stronger effect = lower value
Sequence of Receptor tyrosine-protein kinase erbB-2 (Homo sapiens) (P04626 whole entry, looked up): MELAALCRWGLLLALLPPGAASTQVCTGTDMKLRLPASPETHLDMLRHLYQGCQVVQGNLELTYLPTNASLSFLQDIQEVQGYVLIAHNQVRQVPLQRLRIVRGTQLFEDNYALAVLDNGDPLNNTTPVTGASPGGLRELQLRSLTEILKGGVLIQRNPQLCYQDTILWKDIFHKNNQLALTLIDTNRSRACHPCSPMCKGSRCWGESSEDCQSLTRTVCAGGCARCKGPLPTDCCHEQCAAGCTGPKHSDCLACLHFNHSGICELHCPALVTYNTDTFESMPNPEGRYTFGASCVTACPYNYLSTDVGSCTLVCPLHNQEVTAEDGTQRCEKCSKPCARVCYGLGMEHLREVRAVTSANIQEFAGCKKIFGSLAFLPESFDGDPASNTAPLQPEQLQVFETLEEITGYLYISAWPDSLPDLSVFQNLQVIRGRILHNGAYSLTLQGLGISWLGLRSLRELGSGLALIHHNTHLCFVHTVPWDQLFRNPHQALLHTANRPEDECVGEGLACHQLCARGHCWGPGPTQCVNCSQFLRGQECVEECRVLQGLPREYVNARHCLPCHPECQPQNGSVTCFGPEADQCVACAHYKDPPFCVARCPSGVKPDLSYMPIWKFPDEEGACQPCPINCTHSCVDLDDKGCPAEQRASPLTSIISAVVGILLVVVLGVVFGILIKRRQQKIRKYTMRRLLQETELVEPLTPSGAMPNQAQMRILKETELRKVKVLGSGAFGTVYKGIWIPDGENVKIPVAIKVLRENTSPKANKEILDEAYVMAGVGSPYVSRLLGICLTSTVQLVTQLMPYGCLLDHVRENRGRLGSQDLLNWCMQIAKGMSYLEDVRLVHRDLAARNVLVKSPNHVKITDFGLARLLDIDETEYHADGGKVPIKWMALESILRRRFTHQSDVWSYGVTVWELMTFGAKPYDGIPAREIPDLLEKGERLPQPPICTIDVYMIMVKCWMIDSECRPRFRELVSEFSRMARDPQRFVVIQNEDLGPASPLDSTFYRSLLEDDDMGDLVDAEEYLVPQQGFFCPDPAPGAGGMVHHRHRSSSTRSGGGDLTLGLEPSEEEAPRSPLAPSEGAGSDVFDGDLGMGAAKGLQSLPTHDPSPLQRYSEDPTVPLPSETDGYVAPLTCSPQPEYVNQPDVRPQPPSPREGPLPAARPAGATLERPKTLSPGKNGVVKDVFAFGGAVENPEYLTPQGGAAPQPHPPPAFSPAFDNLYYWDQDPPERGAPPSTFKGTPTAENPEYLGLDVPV

[3] = reduced viability of SK-BR-3 breast cancer cells – cell-based, 24 h, human, pilot screen (AID 572;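 active means viability at or below 10% of carrier control in both of two separate runs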;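 further: compound exposure lasted between 18 and 24 h rather than exactly 24 h; 100% = carrier-treated control wells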); settings: SK-BR-3 viability, CellTiter-Glo luminescence, at 10 µM, stronger effect = lower value
[4] = HUVEC growth inhibition – cell-based, human, primary screen (AID 575;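 active means viability at or below 30% in both replicate assays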;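 further: 100% = median of untreated cell wells with 0.1% DMSO on each plate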); settings: HUVEC proliferation, CellTiter-Glo luminescence, 72 h; at 10 µM; stronger effect = lower value
[5] = H69AR cell proliferation blockers – human, duplicate replicates, primary screen (AID 580;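 active means viability at or under a set limit in both replicates, limit being median viability minus 3 SD, cut at about 48% in these data, passing the limit was not always enough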;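 further: 100% = mean luminescence of untreated wells and 0% = no signal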); settings: H69AR lung tumor cells viability, ATP luminescence, 72 h; at 10 µM; stronger effect = lower value
[6] = MRP1 drug-resistance reversers in H69AR cells – cell-based, doxorubicin co-treatment, pilot screen (AID 601;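 active means viability loss from added drug above about 55%, and viability with drug at most 40%, in both replicates, limit read from the data, passing the limit was not always enough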); settings: CellTiter-Glo, 72 h, at 10 µM; for differential viability (reversal): stronger effect = higher value
[7] = yeast transport mutant growth inhibition pilot in 384-well plates, post-Golgi transport modulator project (AID 636; in the data active means inhibition above about 31%); settings: absorbance 615 nm, about 18 h, stronger effect = higher value
[8] = growth suppression of yeast trafficking mutant, preliminary HTS, modulators of trafficking downstream of Golgi apparatus project, 1536-format plate, OD 615 nm (AID 637; in the data active means inhibition above about 30%); settings: yeast transport mutant growth, absorbance 615 nm, 18 h; stronger effect = higher value
[9] = S. cerevisiae growth inhibition in permissive medium (OD615), pilot counter-assay for S. cerevisiae lifespan shortening project, permissive growth control (AID 705;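 active means growth inhibition above 25% in both replicates, a cutoff set 3 SD above the mean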); settings: OD615, 24 h, at 10 µM, stronger effect = higher value
[10] = S. cerevisiae growth inhibition in restrictive medium, OD615, pilot screen, restrictive growth control, yeast lifespan reduction project (AID 706;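 active means growth inhibition above a set limit, 3 SD over mean compound inhibition, in both replicates, cut at about 43% in these data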;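 further: modified DeaD lifespan yeast strain shifted to restrictive glucose medium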); settings: OD615, 48 h, at 10 µM, stronger effect = higher value
[11] = doxorubicin toxicity protection in MRP-1 cells – H69AR cells, CellTiter-Glo, duplicate, MRP-1 activator project, pilot screen (AID 807;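 active means viability increase at or above a cutoff of the median across tested compounds plus 3 SD, cut at about 8.5% in these data, passing the limit was not always enough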;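 further: compound pretreatment 18-22 h then 72 h combined with doxorubicin; 0% = doxorubicin alone and 100% = vehicle without doxorubicin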); settings: H69AR viability with doxorubicin, CellTiter-Glo luminescence; at 10 µM; stronger effect = higher value
[12] = viability of HCT116 without oncogenic beta-catenin – human colon tumor cells, pilot screen (AID 823;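 active means cell viability at or below a set limit in both duplicate runs, the limit being the all-compound median minus 4 SD, cut at about 23% in these data, passing the limit was not always enough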;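 further: 0% = wells killed by 20 µM Hyamine and 100% = untreated DMSO cell wells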); settings: HCT116 beta-catenin knockout viability, CellTiter-Glo, 60 h; at 10 µM; stronger effect = lower value
[13] = viability of PTEN-null HCT116 cells – cell-based, HCT116 clonal line, CellTiter-Glo, pilot screen (AID 824;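 active means viability at or below 27.92% in each of two runs, the all-compound median minus 4 SD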;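 further: 0% = 20 µM Hyamine control and 100% = vehicle cell control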); settings: HCT116 PTEN-deleted viability, 60 h, at 10 µM, stronger effect = lower value
[14] = RAM pathway blockade in budding yeast – dse1pr::URA3 reporter, 5-FOA selection, pilot screen (AID 869;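 active means inhibition over a set limit, the all-compound mean plus 3 SD, in both replicate runs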;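 further: 0% = DMSO wells with no growth and 100% = 10 µM 1-NA-PP1 with full growth; RAM network block rescues cells from 5-FOA so hits raise OD615 growth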); settings: S. cerevisiae dse1pr::URA3 5-FOA growth, OD615, 2 d; at 10 µM; stronger effect = higher value; strain carries analog-sensitive mutant Cbk1 kinase
[15] = RAM signaling pathway blockade in yeast – S. cerevisiae, Pdr1DBD-CYC8 efflux-inhibited sensitized strain, primary screen (AID 1298;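 active means RAM network inhibition above 8.4% in each of two replicates, 3 SD over the compound average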;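 further: 0% = DMSO untreated cells without growth and 100% = 10 µM 1-NA-PP1 full growth; higher means more yeast growth rescued from 5-FOA killing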); settings: S. cerevisiae cbk1-as DSE1-URA3 strain, 5-FOA growth OD615, 2 d; at 50 µM; stronger effect = higher value
[16] = H69AR cells + 2 uM doxorubicin, measured here: viability with 2 uM doxorubicin, stronger effect = lower value
[17] = H69AR cells, compound alone cytotoxicity

| SMILES | viability [1] | Her2 level [2] | viability [3] | viability [4] | viability [5] | differential viability (reversal) ([6]; H69AR cells + 2 uM doxorubicin) | viability [6, 16] | viability [6, 17] | inhibition [7] | inhibition [8] | growth inhibition [9] | growth inhibition [10] | viability increase [11] | viability [12] | viability [13] | inhibition [14] | RAM network inhibition [15] |
| --- | --- | --- | --- | --- | --- | --- | --- | --- | --- | --- | --- | --- | --- | --- | --- | --- | --- |
| COCCOC(=O)C1=C(C)OC(N)=C(C#N)C1c1ccc2c(c1)OCO2 (stereo not given) | 98% | 91.5% (inactive) | 98% (inactive) | 93.7% (inactive) | 84.8% (inactive) | 4.96% (inactive) | 79.8% | 84.8% | -3.12% (inactive) | -7.5% (inactive) | 2.33% (inactive) | -2.95% (inactive) | -1.47% (inactive) | 106% (inactive) | 105% (inactive) | 0.465% (inactive) | 3.07% (inactive) |
| COc1ccc(OCC(=O)N2CC3(C)CC2CC(C)(C)C3)cc1 (stereo not given) | 96% | 84% (inactive) | 96% (inactive) | 108% (inactive) | 99.8% (inactive) | 17% (inactive) | 82.8% | 99.8% | -3.2% (inactive) | -2.9% (inactive) | -9.87% (inactive) | -0.89% (inactive) | 0.69% (inactive) | 97.9% (inactive) | 92% (inactive) | 1.06% (inactive) | 1.07% (inactive) |
| COc1ccc(C(c2sc3nc(C)nn3c2O)N2CCCCC2)cc1 (stereo not given) | 90% | 94.5% (inactive) | 90% (inactive) | 111% (inactive) | 81.8% (inactive) | -13.7% (inactive) | 95.5% | 81.8% | -2.95% (inactive) | 1% (inactive) | -3.33% (inactive) | 8.2% (inactive) | -1.47% (inactive) | 100% (inactive) | 95.2% (inactive) | 0.45% (inactive) | 3.51% (inactive) |
| CC(C)c1nnc(NC(=O)c2ccc(N3C(=O)CCC3=O)cc2)s1 | 91.5% | 89.5% (inactive) | 91.5% (inactive) | 100% (inactive) | 92.5% (inactive) | -1.78% (inactive) | 94.3% | 92.5% | -3.33% (inactive) | -0.67% (inactive) | -2.77% (inactive) | -18.5% (inactive) | -4.79% (inactive) | 101% (inactive) | 95.3% (inactive) | 1.46% (inactive) | 3.77% (inactive) |
| COc1ccccc1CC(=O)Nc1ccc(OC)c(OC)c1 | 102% | 98.5% (inactive) | 102% (inactive) | 101% (inactive) | 89.6% (inactive) | 6% (inactive) | 83.6% | 89.6% | -6.76% (inactive) | 5.74% (inactive) | -8.11% (inactive) | -4.82% (inactive) | -0.4% (inactive) | 101% (inactive) | 104% (inactive) | 1.22% (inactive) | 2.2% (inactive) |
| COc1cccc(-c2nc(CS(=O)(=O)CC(=O)NCc3ccc(Cl)cc3)c(C)o2)c1 | 72.5% | 71% (inactive) | 72.5% (inactive) | 42.8% (inactive) | 87.9% (inactive) | 10.1% (inactive) | 77.8% | 87.9% | 0.4% (inactive) | -2.3% (inactive) | -8.85% (inactive) | -2.68% (inactive) | -3.55% (inactive) | 87.1% (inactive) | 89.3% (inactive) | 2.36% (inactive) | 5.41% (inactive) |
| Cc1cccc(-n2ncc3c(N4CCC5(CC4)OCCO5)ncnc32)c1 | 106% | 92.5% (inactive) | 106% (inactive) | 76% (inactive) | 42.6% (active) | -11.1% (inactive) | 53.8% | 42.6% | -4.4% (inactive) | -9.33% (inactive) | -2.87% (inactive) | -15.6% (inactive) | -7.22% (inactive) | 78% (inactive) | 59.5% (inactive) | 1.75% (inactive) | 3.86% (inactive) |
| COc1cc(C(=O)Nc2cccc(-c3nncn3C)c2)cc(OC)c1OC | 102% | 110% (inactive) | 102% (inactive) | 101% (inactive) | 89% (inactive) | 7.79% (inactive) | 81.2% | 89% | -2.31% (inactive) | -5.5% (inactive) | 2.38% (inactive) | 4.63% (inactive) | -1.76% (inactive) | 91.4% (inactive) | 104% (inactive) | 0.045% (inactive) | 1.54% (inactive) |
| COc1ccc(C(=O)c2coc3ccc(O)c(CN4CCCCC4)c23)cc1 | 79.5% | 106% (inactive) | 79.5% (inactive) | 66% (inactive) | 75.5% (inactive) | -0.2% (inactive) | 75.7% | 75.5% | -3.07% (inactive) | 5.33% (inactive) | -3.45% (inactive) | -4.88% (inactive) | -4.51% (inactive) | 40.5% (inactive) | 53.3% (inactive) | 0.725% (inactive) | 6.6% (inactive) |
| COCCN(CCOC)Cc1c(C)[nH]c2ccccc2c1=O | 96.5% | 98% (inactive) | 96.5% (inactive) | 105% (inactive) | 89.4% (inactive) | -4.47% (inactive) | 93.8% | 89.4% | 1.28% (inactive) | -7.5% (inactive) | -0.675% (inactive) | -3.83% (inactive) | -2.47% (inactive) | 92.1% (inactive) | 91.3% (inactive) | 1.22% (inactive) | 3.31% (inactive) |
